In PubChem BioAssay:
The source made the active and inactive calls. Unless noted, how the calls were made is not given here.

Tests used:
[1] = tested on: Wnt5a (protein binding on small-molecule microarray); assay: Wnt5a binders on small-molecule microarray, primary screen, biophysical, 635/667 nm fluorescence (AID 1142); conditions: 635 nm fluorescence, higher = more signal;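 further: fluorescence read at 667 nm with signal to noise per printed feature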
[2] = cell viability in Huh7 cells, primary screen, cytotoxicity control for HCV replication inhibitor project, CellTiter-Glo luminescence, basal, 48 h (AID 1143); conditions: Huh7 HCV replicon, higher = more signal, called active from +8 up or from −8 down;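 further: Huh7 hepatoma cells carrying a hepatitis C replication reporter with no stimulus; test concentration not given here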
[3] = P. aeruginosa biofilm formation inhibitors, primary screen, PAO1 strain, BacTiter-Glo luminescence, LB-PBS (AID 1144); conditions: 12 h, higher = more signal
[4] = CREB reporter modulators without forskolin, primary screen, cell-based, PC12, CRE-LacZ reporter, unstimulated (AID 1145); conditions: no forskolin, luminescence, 4.5 h, higher = more signal, called active from +8 up or from −8 down
[5] = CREB reporter modulators under forskolin, primary screen, cell-based, PC12, CRE-LacZ reporter, forskolin-stimulated (AID 1146); conditions: luminescence, 4.5 h, higher = more signal, called active from +8 up or from −8 down;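 further: PC12 cells with 6xCRE LacZ reporter stimulated by forskolin 10 µM; beta-galactosidase reporter signal reflecting CREB driven transcription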
[6] = biological target: Streptavidin (Streptomyces avidinii) (UniProt P22629); assay: streptavidin binders on small-molecule microarray, primary screen, artefact control for SMM compound annotation, biophysical, 635/667 nm fluorescence (AID 1147); conditions: streptavidin binding, higher = more signal;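 further: signal reflects streptavidin binding to arrayed compounds as a control protein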
[7] = small-molecule binders of probe aInhba, primary screen, biochemical, small-molecule microarray, 635/667 nm fluorescence (AID 1148); conditions: higher = more signal;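 further: score merges 667nm spot fluorescence with signal-to-noise for antibody binding to printed compounds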
Torsin-1A (Homo sapiens) [8] = biological target: Torsin-1A (Homo sapiens) (UniProt O14656); assay: torsin A binders from cell lysate, primary screen, small-molecule microarray, wild-type, 635/667 nm (AID 1149); conditions: COS7 hTOR1A-WT lysate, 635 nm fluorescence, higher = more signal
Torsin-1A (Homo sapiens) [9] = biological target: Torsin-1A (Homo sapiens) (UniProt O14656); assay: small-molecule binders of mutant TOR1A in lysate, primary screen, cell lysate, small-molecule microarray, COS7 lysate, 635/667 nm fluorescence (AID 1150); conditions: COS7 hTOR1A mutant lysate, 635 nm fluorescence, higher = more signal;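 further: score pools 667 nm emission and signal to noise measuring lysate protein binding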
[10] = tested on: Sonic hedgehog protein (Shh); assay: small-molecule binders of Shh protein, primary screen, biochemical, small-molecule microarray, 635/667 nm fluorescence (AID 1151); conditions: small-molecule microarray binding, 635 nm fluorescence; higher = more signal;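 further: Shh protein binding to compounds spotted on small-molecule microarray slides; score combines spot fluorescence intensity with signal-to-noise across triplicate slides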
[11] = E. coli DRC41 culture turbidity changes, primary screen, E. coli filamentation inducer project, strain DRC41, OD650, 48 h (AID 1152);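 further: E. coli MC1000 strain DRC41 lacking acrAB efflux pump and sulA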; conditions: E. coli DRC41 (acrAB sulA), higher = more signal, called active from +8 up or from −8 down
[12] = small-molecule binders of probe aLefty1, primary screen, biochemical, small-molecule microarray, 635/667 nm fluorescence (AID 1153); conditions: higher = more signal;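 further: score merges spot fluorescence with signal-to-noise ratio from the scanned slide images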
[13] = PSAC antagonists in infected red cells, primary screen, cell-based, P. falciparum Indochina, OD700, 1 h (AID 1154); conditions: P. falciparum Indochina infected RBC osmotic lysis, higher = more signal, called active from +8 up or from −8 down
[14] = PSAC antagonists in infected red cells, primary screen, cell-based, P. falciparum Indochina, OD700, 2 h (AID 1155);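 further: lysis reports solute entry through the parasite surface anion channel PSAC; channel blockers reduce lysis of infected cells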; conditions: P. falciparum Indochina infected erythrocytes, osmotic lysis OD700; higher = more signal, called active from +8 up or from −8 down
[15] = osmotic lysis modulators in infected erythrocytes, primary screen, PSAC antagonist project, cell-based, P. falciparum Indochina, OD700, 3 h (AID 1156); conditions: higher = more signal, called active from +8 up or from −8 down
[16] = PSAC antagonists in infected red cells, primary screen, cell-based, P. falciparum Indochina, OD700, 18 h (AID 1157); conditions: P. falciparum Indochina infected erythrocytes, osmotic lysis OD700, 18 h; higher = more signal, called active from +8 up or from −8 down
[17] = modulators of S6 phosphorylation in cells, primary screen, cell-based, A549, cytoblot, luminescence, serum-stimulated (AID 1158); conditions: A549 phospho-S6 cytoblot, 5 h, higher = more signal;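 further: serum-stimulated A549 lung adenocarcinoma cells; signal is phosphorylated S6 detected by cytoblot immunostaining with HRP secondary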
[18] = biological target: NADPH oxidase 2 (Homo sapiens) (UniProt P04839); assay: NOX2-dependent H2O2 signal modulators, primary screen, NOX inhibitor project, cell-based, HEK293-NOX2, PMA-stimulated, Amplex Red fluorescence (AID 1159); conditions: 45 min, higher = more signal, called active from +8 up or from −8 down; further: test concentration not given here
[19] = biological target: NADPH oxidase 4 (Homo sapiens) (UniProt Q9NPH5); assay: NOX4-dependent H2O2 signal modulators, primary screen, NOX inhibitor project, cell-based, HEK293-NOX4, tetracycline-induced, Amplex Red fluorescence (AID 1160); conditions: 45 min, higher = more signal, called active from +8 up or from −8 down
[20] = biological target: NADPH oxidase 5 (Homo sapiens) (UniProt Q96PH1); assay: NOX5-dependent H2O2 signal modulators, primary screen, NOX inhibitor project, cell-based, HEK293-NOX5, Amplex Red fluorescence (AID 1161); conditions: HEK293-NOX5, ionomycin, 45 min, higher = more signal
Chain of NADPH oxidase 5 (Homo sapiens) (Q96PH1 whole entry, looked up): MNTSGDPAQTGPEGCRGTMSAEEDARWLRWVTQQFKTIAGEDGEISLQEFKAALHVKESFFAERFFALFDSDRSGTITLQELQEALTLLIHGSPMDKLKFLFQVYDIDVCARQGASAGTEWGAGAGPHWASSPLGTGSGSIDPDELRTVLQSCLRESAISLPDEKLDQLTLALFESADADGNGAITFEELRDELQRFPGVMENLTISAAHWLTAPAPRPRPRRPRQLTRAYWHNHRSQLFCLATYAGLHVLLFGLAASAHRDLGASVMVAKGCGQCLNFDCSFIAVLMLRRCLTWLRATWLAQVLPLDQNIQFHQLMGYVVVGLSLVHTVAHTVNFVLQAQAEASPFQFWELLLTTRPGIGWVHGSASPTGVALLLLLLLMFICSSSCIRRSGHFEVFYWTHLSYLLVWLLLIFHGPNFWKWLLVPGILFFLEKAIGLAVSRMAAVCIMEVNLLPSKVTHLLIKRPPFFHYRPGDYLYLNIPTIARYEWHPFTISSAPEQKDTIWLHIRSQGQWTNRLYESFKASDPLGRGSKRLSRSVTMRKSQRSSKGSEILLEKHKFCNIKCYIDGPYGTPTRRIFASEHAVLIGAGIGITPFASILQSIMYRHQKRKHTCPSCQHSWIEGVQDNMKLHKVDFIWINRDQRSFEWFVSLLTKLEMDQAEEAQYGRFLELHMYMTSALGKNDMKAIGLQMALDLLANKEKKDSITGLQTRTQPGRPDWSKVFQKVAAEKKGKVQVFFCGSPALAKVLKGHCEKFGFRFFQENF

Chain of Streptavidin (Streptomyces avidinii) (P22629 whole entry, looked up): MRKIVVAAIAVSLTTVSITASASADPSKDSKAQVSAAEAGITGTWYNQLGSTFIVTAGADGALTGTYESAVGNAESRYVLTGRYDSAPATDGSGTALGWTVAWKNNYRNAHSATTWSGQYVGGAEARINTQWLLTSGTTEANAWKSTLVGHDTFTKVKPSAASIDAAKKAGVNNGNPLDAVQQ
Chain of NADPH oxidase 2 (Homo sapiens) (P04839 whole entry, looked up): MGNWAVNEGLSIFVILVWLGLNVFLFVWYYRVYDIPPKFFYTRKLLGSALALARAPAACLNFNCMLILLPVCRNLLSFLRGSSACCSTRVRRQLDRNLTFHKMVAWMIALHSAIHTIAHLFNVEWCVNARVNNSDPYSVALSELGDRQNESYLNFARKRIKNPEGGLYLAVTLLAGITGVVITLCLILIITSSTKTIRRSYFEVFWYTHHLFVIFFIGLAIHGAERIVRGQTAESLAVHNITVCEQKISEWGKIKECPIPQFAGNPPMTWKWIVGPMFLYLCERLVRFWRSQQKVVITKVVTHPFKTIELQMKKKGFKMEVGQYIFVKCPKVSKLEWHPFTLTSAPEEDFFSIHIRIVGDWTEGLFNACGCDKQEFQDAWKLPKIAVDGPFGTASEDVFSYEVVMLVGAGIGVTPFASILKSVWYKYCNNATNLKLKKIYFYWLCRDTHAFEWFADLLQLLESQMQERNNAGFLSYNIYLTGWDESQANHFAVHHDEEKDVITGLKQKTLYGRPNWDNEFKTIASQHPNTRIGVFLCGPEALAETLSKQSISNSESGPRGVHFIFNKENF
Chain of Torsin-1A (Homo sapiens) (O14656 whole entry, looked up): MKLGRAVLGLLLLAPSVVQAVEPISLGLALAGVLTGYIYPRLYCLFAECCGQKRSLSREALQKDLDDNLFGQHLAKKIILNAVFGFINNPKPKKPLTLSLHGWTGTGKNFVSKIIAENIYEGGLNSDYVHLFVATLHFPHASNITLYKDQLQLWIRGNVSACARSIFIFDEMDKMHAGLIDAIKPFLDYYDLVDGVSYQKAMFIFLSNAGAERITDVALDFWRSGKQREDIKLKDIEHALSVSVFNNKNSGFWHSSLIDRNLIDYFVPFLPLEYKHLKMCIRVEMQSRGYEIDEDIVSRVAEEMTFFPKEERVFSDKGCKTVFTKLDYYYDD
Chain of NADPH oxidase 4 (Homo sapiens) (Q9NPH5 whole entry, looked up): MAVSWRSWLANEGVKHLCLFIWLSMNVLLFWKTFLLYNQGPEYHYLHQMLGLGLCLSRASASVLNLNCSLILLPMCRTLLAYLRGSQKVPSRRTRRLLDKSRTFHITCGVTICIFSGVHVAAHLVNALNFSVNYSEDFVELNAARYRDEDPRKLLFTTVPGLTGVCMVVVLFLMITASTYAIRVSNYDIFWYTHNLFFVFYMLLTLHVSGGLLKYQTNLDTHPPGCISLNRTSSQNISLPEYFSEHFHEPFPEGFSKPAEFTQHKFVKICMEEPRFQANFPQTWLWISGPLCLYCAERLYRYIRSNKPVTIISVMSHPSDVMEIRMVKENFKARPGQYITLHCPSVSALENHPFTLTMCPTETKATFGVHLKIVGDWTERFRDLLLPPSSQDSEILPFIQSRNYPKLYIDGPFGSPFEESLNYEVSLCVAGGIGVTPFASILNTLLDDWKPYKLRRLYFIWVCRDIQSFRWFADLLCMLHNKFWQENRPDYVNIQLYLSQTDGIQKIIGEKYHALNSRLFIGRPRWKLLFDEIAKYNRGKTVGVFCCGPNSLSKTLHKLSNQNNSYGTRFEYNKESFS

Compound	composite z-score [1]	z-score [2]	z-score [3]	z-score [4]	z-score [5]	composite z-score [6]	composite z-score [7]	composite z-score (Torsin-1A (Homo sapiens) [8])	composite z-score (Torsin-1A (Homo sapiens) [9])	composite z-score [10]	z-score [11]	composite z-score [12]	z-score [13]	z-score [14]	z-score [15]	z-score [16]	z-score [17]	z-score [18]	z-score [19]	z-score [20]
CCCC(=O)N(CCc1c[nH]c2ccccc12)[C@@H]1CC(C(=O)NCCO)=C[C@H](Oc2c(I)cc(CO)cc2OC)[C@H]1O	-0.0727	-0.0737 (inactive)	-0.396 (inactive)	0.486 (inactive)	-0.887 (inactive)	-0.268	-0.128	-0.24	0.0165	-0.251	1.57 (inactive)	-0.275	13.2 (active)	1.47 (inactive)	2.04 (inactive)	0.501 (inactive)	0.968	-0.674 (inactive)	1.07 (inactive)	1.16
O=C1NC(=O)C2C1C=CC(C(O)c1ccc(I)cc1)N2Nc1ccc(Cl)cc1Cl (stereo not given)	0.372	-1.58 (inactive)	-1.74 (inactive)	1.77 (inactive)	-0.299 (inactive)	1.34	0.337	0.0137	0.303	-0.366	-0.971 (inactive)	0.618	5.17 (inactive)	0.872 (inactive)	-1.72 (inactive)	-1.16 (inactive)	1.22	-0.204 (inactive)	-4.36 (inactive)	-0.634
CN1C(=O)C2C=CC(C(O)c3c(F)cccc3Cl)N(NC(=O)OC(C)(C)C)C2C1=O (stereo not given)	0.213	0.736 (inactive)	0.232 (inactive)	0.622 (inactive)	0.947 (inactive)	1.18	0.181	0.622	0.591	-0.0049	-0.963 (inactive)	0.343	-0.332 (inactive)	0.119 (inactive)	-0.46 (inactive)	0.58 (inactive)	-1.11	-1.06 (inactive)	-0.495 (inactive)	-1.03
NCCCCCNC(=O)[C@H]1C[C@H]2C(=O)N3CCC[C@H]3C(=O)N2[C@H]1c1ccc(O)cc1	0.354	0.173 (inactive)	-0.12 (inactive)	0.285 (inactive)	0.165 (inactive)	1.23	0.336	1.66	1.09	1.65	-0.607 (inactive)	1.17	0.888 (inactive)	0.0655 (inactive)	-1.9 (inactive)	0.0061 (inactive)	-0.604	0.0724 (inactive)	0.719 (inactive)	-0.182
C=C(/C(=C/C[C@H](OC(C)=O)c1ccc(OCCO)cc1)c1cc(C(=O)OC)ccc1OC)C(C)C	0.269	-2.4 (inactive)	-0.357 (inactive)	20.7 (active)	-0.509 (inactive)	1.17	0.0589	0.287	1.98	1.41	0.759 (inactive)	0.0844	19.2 (active)	4.38 (inactive)	3.26 (inactive)	1.36 (inactive)	0.31	0.864 (inactive)	0.217 (inactive)	-1.42
O=C(O)[C@H]1C[C@H]2C(=O)N3CCC[C@H]3C(=O)N2[C@H]1c1ccc(O)cc1	-0.32	-0.44 (inactive)	-0.0598 (inactive)	-0.122 (inactive)	-0.233 (inactive)	-1.29	-0.122	0.244	0.109	0.0164	0.852 (inactive)	-0.121	1.9 (inactive)	0.0196 (inactive)	-6.59 (inactive)	0.104 (inactive)	-0.275	0.583 (inactive)	0.16 (inactive)	0.932
CCCCC(O)C1C=CC2C(=O)N(C)C(=O)C2N1N1CCCCC1 (stereo not given)	0.0755	1.09 (inactive)	0.382 (inactive)	0.0535 (inactive)	0.47 (inactive)	0.0223	0.196	0.0748	0.845	0.0629	-1.43 (inactive)	0.384	0.537 (inactive)	0.917 (inactive)	0.155 (inactive)	1.47 (inactive)	-0.751	-0.353 (inactive)	0.133 (inactive)	-1.03
C=C(CCCC)C(=O)CC[C@H](OC(=O)c1cccnc1)c1ccc(OCCO)cc1	0.0366	-2.23 (inactive)	0.192 (inactive)	13.3 (active)	2.15 (inactive)	-0.118	0.0903	0.471	0.546	0.381	-0.646 (inactive)	-0.0316	24.3 (active)	6.53 (inactive)	1.8 (inactive)	1.39 (inactive)	0.178	-1.12 (inactive)	0.000526 (inactive)	-2.09
O=C1NC(=O)C2C1C=CC(C(O)c1ccc(-c3ccccc3)s1)N2Nc1ccc(Cl)cc1Cl (stereo not given)	0.289	-1.1 (inactive)	-1.77 (inactive)	-0.136 (inactive)	-0.128 (inactive)	1.34	0.0569	0.344	0.14	-0.82	-2.23 (inactive)	-0.141	2.29 (inactive)	1.58 (inactive)	-0.666 (inactive)	1.07 (inactive)	-1.09	0.964 (inactive)	-3.15 (inactive)	-0.664
